# Test results as given in PubChem BioAssay (NCATS).
# Measured potencies and affinities stand elsewhere. Activity calls are given as the source filed them. Calls come from the whole dose curve.
# Conditions: Ebola virus entry assay, green fluorescence channel
row,Compound,outcome
1,Cc1nnc(C(C)C)n1C1C[C@H]2CC[C@@H](C1)N2CC[C@H](NC(=O)C1CCC(F)(F)CC1)c1ccccc1 (stereo partly drawn),inactive
2,Cc1noc(NS(=O)(=O)c2ccc(N)cc2)c1C,inactive
3,C[N+]1(C)CCCC(OC(=O)C(O)(c2ccccc2)c2ccccc2)C1 (stereo not drawn),inactive
4,CC(C)(O/N=C(\C(=O)N[C@@H]1C(=O)N2C(C(=O)[O-])=C(C[n+]3ccccc3)CS[C@H]12)c1csc(N)n1)C(=O)O,inactive
5,CCN(CC)C(=O)[C@]1(c2ccccc2)C[C@@H]1CN,inactive
6,NS(=O)(=O)c1cc(Cl)c(Cl)c(S(N)(=O)=O)c1,inactive
7,CCN1CC(CCN2CCOCC2)C(c2ccccc2)(c2ccccc2)C1=O (stereo not drawn),inactive
8,Nc1nc(Cl)nc2c1ncn2[C@@H]1O[C@H](CO)[C@@H](O)[C@@H]1F,inactive
9,CCCCC(=O)N(Cc1ccc(-c2ccccc2-c2nn[nH]n2)cc1)[C@@H](C(=O)O)C(C)C,inactive
10,NC(=O)N1c2ccccc2C=Cc2ccccc21,inactive
11,S=c1nc[nH]c2nc[nH]c12,inactive
12,C=C1C(=C/C=C2\CCC[C@]3(C)[C@@H]([C@H](C)CCCC(C)(C)O)CC[C@@H]23)C[C@@H](O)C[C@@H]1O,inactive
13,C=CC(N)CCC(=O)O (stereo not drawn),inactive
14,O=C(O)C[C@H](O)C[C@H](O)/C=C/c1c(C2CC2)nc2ccccc2c1-c1ccc(F)cc1,inactive
15,CO[C@H]1C=CO[C@@]2(C)Oc3c(C)c(O)c4c(O)c(c(/C=N/N5CCN(C6CCCC6)CC5)c(O)c4c3C2=O)NC(=O)/C(C)=C\C=C[C@H](C)[C@H](O)[C@@H](C)[C@@H](O)[C@@H](C)[C@H](OC(C)=O)[C@@H]1C,inactive
16,CCOC(=O)[C@H](CCc1ccccc1)N[C@H]1CCCN2CCC[C@@H](C(=O)O)N2C1=O,inactive
17,OCC(S)CS (stereo not drawn),inactive

row,Compound,outcome
1,Nc1ccc(C(=O)O)c(O)c1,inactive
2,CN1[C@@H]2CC[C@H]1CC(OC(c1ccccc1)c1ccccc1)C2 (stereo partly drawn),inactive
3,CCCCCCCN(CC)CCCC(O)c1ccc(NS(C)(=O)=O)cc1 (stereo not drawn),inactive
4,CCOC(=O)CCC(=O)O[C@H]1[C@H](O[C@@H]2[C@@H](C)[C@H](O[C@H]3C[C@@](C)(OC)[C@@H](O)[C@H](C)O3)[C@@H](C)C(=O)O[C@H](CC)[C@@](C)(O)[C@H](O)[C@@H](C)C(=O)[C@H](C)C[C@@]2(C)O)O[C@H](C)C[C@@H]1N(C)C,inactive
5,CO[C@H]1C[C@@H]2CC[C@@H](C)[C@@](O)(O2)C(=O)C(=O)N2CCCC[C@@H]2C(=O)O[C@H]([C@@H](C)C[C@@H]2CC[C@H](O)[C@H](OC)C2)CC(=O)[C@H](C)C=C(C)[C@@H](O)[C@@H](OC)C(=O)[C@H](C)C[C@H](C)C=CC=CC=C1C,inactive
6,CC(C)NCC(O)c1ccc(NS(C)(=O)=O)cc1 (stereo not drawn),inactive
7,CC(C)[C@H]1C(=O)N2CCC[C@H]2[C@]2(O)O[C@](NC(=O)[C@@H]3C[C@@H]4c5cccc6[nH]cc(c56)C[C@H]4N(C)C3)(C(C)C)C(=O)N12,inactive
8,CC=CC1=C(C(=O)O)N2C(=O)[C@H](NC(=O)[C@H](N)c3ccc(O)cc3)[C@@H]2SC1,inactive
9,C=CC1=C(C(=O)O)N2C(=O)[C@@H](NC(=O)/C(=N/OCC(=O)O)c3csc(N)n3)[C@H]2SC1 (stereo in doubt),inactive
10,C[C@@H]1O[C@@H]1P(=O)(O)O,inactive
11,CC[C@H]1OC(=O)[C@H](C)[C@@H](O[C@H]2C[C@@](C)(OC)[C@@H](O)[C@H](C)O2)[C@H](C)[C@@H](O[C@@H]2O[C@H](C)C[C@H](N(C)C)[C@@H]2O)[C@](C)(O)C[C@@H](C)CN(C)[C@H](C)[C@@H](O)[C@]1(C)O,inactive
12,COc1ccc2c(c1)C13CCCC[C@@H]1C(C2)N(C)CC3 (stereo partly drawn),inactive
13,CO[C@@H]1[C@@H](O[C@@H]2O[C@H](C)[C@@H](O[C@H]3C[C@@](C)(O)[C@@H](O)[C@H](C)O3)[C@H](N(C)C)[C@H]2O)[C@@H](CC=O)C[C@@H](C)[C@@H](O[C@@H]2CC[C@H](N(C)C)[C@@H](C)O2)/C=C/C=C/C[C@@H](C)OC(=O)C[C@H]1O,inactive
14,CC(C)CN(C[C@@H](O)[C@H](Cc1ccccc1)NC(=O)O[C@@H]1CCOC1)S(=O)(=O)c1ccc(N)cc1,inactive
15,CC(C)[C@H](N)C(=O)OCC(CO)OCn1cnc2c(=O)[nH]c(N)nc21 (stereo partly drawn),inactive
16,COc1cc([C@@H]2c3cc4c(cc3[C@@H](O[C@@H]3O[C@@H]5CO[C@@H](c6cccs6)O[C@@H]5[C@H](O)[C@@H]3O)[C@H]3COC(=O)[C@H]23)OCO4)cc(OC)c1O,inactive
